Laboratory results: the supplement of paper PMC11219838

Test system: Caenorhabditis elegans L1 (N2)
Experiment: survival and reproduction score of C. elegans L1 (0: 0-10 living worms, 1: 11-20, 2: 21-50, 3: >50, 4: overgrown) (score 0-4); higher = more worms, less nematicidal, active = 1 or less; extreme values may be limits of the assay
Details: 60 µM; 6 days; temperature: 20 °C
Procedure: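 DODA library (846 commercial 1,3,4- and 1,2,4-oxadiazole compounds plus commercial nematicide controls) screened at a single dose of 60 µM (0.6% DMSO) in 96-well plates, two biological replicates. Read-outs: C. elegans N2 L1 survival/reproduction score at day 6, 20 °C (0: 0-10 worms, 1: 11-20, 2: 21-50, 3: >50, 4: overgrown/starved). C. elegans daf-2 dauer, D. dipsaci and M. hapla J2 mobility at day 5, 20 °C, and P. penetrans mobility at day 5, 20 °C, each relative to DMSO controls. M. hapla egg hatching at day 12, 25 °C, relative to the mean of 8 DMSO wells on the same plate.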

Structure (SMILES)	survival and reproduction score
COc1ccc(C(=O)CSc2nnc(-c3cccc4ccccc34)o2)cc1	4 (inactive)
CC1CC(C)CN(C(=O)CSc2nnc(-c3cccc(Cl)c3)o2)C1 (stereo not given)	4 (inactive)
COc1ccc(-c2nnc(SCC(=O)Nc3ccc(Br)cc3C)o2)cc1	4 (inactive)
Cc1cccc(-c2noc(COc3ccc(Br)cc3)n2)c1	4 (inactive)
Clc1ccc(CSc2nnc(-c3ccccc3)o2)c(Cl)c1	4 (inactive)
CC(=O)Nc1ccc(NC(=O)c2ccccc2-c2nc(-c3ccccc3Cl)no2)cc1	4 (inactive)
COc1ccc(OC(C)c2nc(-c3cccnc3)no2)cc1 (stereo not given)	4 (inactive)
Brc1ccc(CSc2nnc(-c3ccncc3)o2)cc1	4 (inactive)
Cc1ccc(NC(=O)CSc2nnc(-c3ccco3)o2)cc1Br	4 (inactive)
Cc1csc(NC(=O)CSc2nnc(-c3cccc(Cl)c3)o2)n1	4 (inactive)
Brc1cccc(-c2nc(-c3ccncc3)no2)c1	1 (active)
Clc1ccc(SCc2nc(-c3ccccc3)no2)cc1	0 (active)
COc1ccc(-c2nnc(SCC(=O)Nc3c(F)cc(F)cc3Br)o2)cc1	4 (inactive)
CCc1ccc(NC(=O)CSc2nnc(-c3ccco3)o2)cc1	4 (inactive)
COc1cccc(-c2noc(COc3cc(C)ccc3C)n2)c1	4 (inactive)
CC(=O)c1cccc(NC(=O)CSc2nnc(-c3ccccc3)o2)c1	4 (inactive)
Brc1ccccc1-c1nc(-c2ccccc2)no1	0 (active)
O=C(CSc1nnc(-c2ccccc2Cl)o1)Nc1ccccn1	4 (inactive)
Cc1ccc(-c2nnc(SCC(=O)Nc3ccc(Br)c(C)c3C)o2)cc1	4 (inactive)
c1ccc(OCc2nc(-c3cccs3)no2)cc1	0 (active)

Structure (SMILES)	survival and reproduction score
COc1cccc(-c2nnc(SCc3ccccc3)o2)c1	4 (inactive)
COc1ccc(-c2nnc(SCc3ccc(Cl)cc3Cl)o2)cc1	4 (inactive)
COc1ccc(-c2nnc(SCC(=O)Nc3ccccc3F)o2)cc1	4 (inactive)
O=C(Nc1cccc(-c2noc(COc3ccccc3)n2)c1)c1cccs1	4 (inactive)
Cn1cc(C(=O)CSc2nnc(-c3ccccc3)o2)c2ccccc21	0 (active)
COc1cccc(-c2noc(-c3c(F)cccc3F)n2)c1	4 (inactive)
Cc1ccc(-c2nnc(SCC(=O)Nc3cc(C)c(C)cc3Br)o2)cc1	4 (inactive)
CCCC(=O)Nc1ccccc1-c1nc(-c2cccnc2)no1	4 (inactive)
COc1ccc(-c2noc(CSc3ccc(C)cc3)n2)cc1	4 (inactive)
COc1ccc(-c2noc(COc3ccc(C)c(C)c3)n2)cc1	4 (inactive)
Cc1ccc(-c2nc(-c3ccccc3Cl)no2)c(Cl)c1	4 (inactive)
COc1cccc(-c2noc(-c3ccccc3C)n2)c1	0.5 (active)
Clc1ccc(OCc2nc(-c3ccncc3)no2)cc1	4 (inactive)
CC(C)(C)c1ccc(OCc2nc(-c3ccncc3)no2)c(Br)c1	4 (inactive)
COc1ccc(-c2noc(COc3ccc(C)cc3Br)n2)cc1	4 (inactive)
Cc1ccc(-c2noc(-c3ccc(Br)o3)n2)s1	0 (active)
COc1ccc(-c2noc(COc3ccc4c(c3)CCCC4)n2)cc1	4 (inactive)
COc1ccc(Cl)cc1-c1noc(-c2ccccc2C)n1	4 (inactive)
Clc1ccc(OCc2nc(-c3ccccc3)no2)c(Br)c1	1 (active)
Brc1cccc(-c2nc(-c3ccccc3)no2)c1	0 (active)
